# Measured values as given in PubChem BioAssay (NCATS).
# Several values for one entry are separate records, joined by “and”; a condition that tells them apart may be missing. Equal values may be shown once. Records with an inconclusive call do not appear. Activity calls are given as the source filed them. The call rests on the fitted dose curve; in most records, active means well fitted curve in the direction sought with a large enough effect; inconclusive means small, poorly fitted or top-dose-only effect, or another doubt; inactive means no such curve, though single readings can be large or run the other way.
# Assay: qHTS Assay for Identifying Gametocytocidal Compounds (AID 743244);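 on max response: actives lower the fluorescent signal which means gametocytes are killed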
# Details: P. falciparum 3D7 stage III-V gametocytes, alamarBlue, 72 h; max response: hits give low values
# Outline: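 3D7 gametocytes, stages III–V, 20,000/well; cpd 72 h, 37 °C/5% CO2; + alamarBlue 24 h; fluor. Ex 525/Em 598.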
# On the % scale 0 is the no-effect control and ±100 the full control effect; potency means the concentration at half of the fitted maximal effect.
SMILES,max response,Potency
C[C@H]1CNCCc2ccc(Cl)cc21,16.3% (inactive),–
C[C@@H]1CN(C2CCC(C#N)(c3ccc(F)cc3)CC2)CC[C@]1(C(=O)O)c1ccccc1 (some centres undefined),-3.29% (inactive),–
CCS(=O)(=O)C(C)(C)S(=O)(=O)CC,4.59% (inactive),–
CC(C)=C[C@@H]1[C@@H](C(=O)OCc2coc(Cc3ccccc3)c2)C1(C)C,-1.71% (inactive),–
COc1cc(CC(C)N)c(OC)cc1Br (centres undefined),-17.7% (inactive) and 14.6% (inactive),–
C[C@@H]1CC[C@H]2[C@@H](C)C(=O)O[C@@H]3O[C@@]4(C)CC[C@@H]1[C@]32OO4,–,0.132 µM (active)
Nc1ccc(N)cc1,-1.22% (inactive),–
C[C@]12CC[C@H]3[C@@H](CC=C4C[C@@H](O)CC[C@@]43C)[C@@H]1CC[C@@H]2O,-0.897% (inactive),–
CCOC(=O)NC(O)C(Cl)(Cl)Cl (centres undefined),9.34% (inactive),–
CCCC(C)C1(CC)C(=O)N=C(S)NC1=O (centres undefined),6.11% (inactive),–
O=C1NC2CCCCN2C12CCN(CCCN1c3ccccc3CCc3ccc(Cl)cc31)CC2 (centres undefined),–,22.4 µM (active)
O=C(O)c1ccccc1Nc1cc(Cl)ccc1C(=O)O,32.7% (inactive),–
C=CC[C@]1(O)CC[C@H]2[C@@H]3CCC4=CC(=O)CCC4=C3C=C[C@@]21C,1.81% (inactive),–
COc1cc(N)c(Cl)cc1C(=O)NC1CN2CCC1CC2 (centres undefined),-2.64% (inactive),–
CCN(CC)Cc1nccn1-c1ccc([N+](=O)[O-])cc1C(=O)c1ccccc1Cl,–,16.6 µM (active)
O=C1CC2(CCCC2)CC(=O)N1CCCCN1CCN(c2ncccn2)CC1,13.6% (inactive),–
O=C(Nc1ccc(Cl)cc1)Nc1ccc(Cl)c(Cl)c1,–,15.8 µM (active) and 29.6 µM (active)

SMILES,max response,Potency
COc1cc(C[C@@H](C)N)c(OC)cc1Br,0.803% (inactive),–
CCN(CC)C(C)C(=O)c1ccccc1 (centres undefined),2.91% (inactive),–
NC(N)=NN=C(/C=C/c1ccc([N+](=O)[O-])o1)/C=C/c1ccc([N+](=O)[O-])o1,–,7.94 µM (active)
CCC1(CC)C(=O)NC(=O)NC1=O,-6.5% (inactive),–
NC(N)=NC(=O)c1nc(Cl)c(N)nc1N,25% (inactive),–
Clc1ccc(CO/N=C(\Cn2ccnc2)c2ccc(Cl)cc2Cl)c(Cl)c1,–,10 µM (active)
c1ccc2nc(N3CCNCC3)ccc2c1,-4.39% (inactive),–
O=C1NCN(c2ccccc2)C12CCN(CCCOc1ccc(F)cc1)CC2,0.637% (inactive),–
CCC1(c2cccc(O)c2)CCCCN(C)C1 (centres undefined),11.4% (inactive),–
C[C@]12CC[C@H](O)CC1=CC[C@@H]1[C@@H]2CC[C@]2(C)C(=O)CC[C@@H]12,-7.96% (inactive),–
C#C[C@]1(O)C=C[C@H]2[C@@H]3CCC4=CC(=O)CC[C@@H]4[C@H]3CC[C@@]21CC,2.38% (inactive),–
O=C(N[C@@H]1N=C(c2ccccc2F)c2cccc3c2N(CC3)C1=O)c1cc2ccccc2[nH]1,-8.36% (inactive),–
CCCCC1C(=O)NC(=O)N(C2CCCCC2)C1=O (centres undefined),-2.42% (inactive),–
NC1(c2ccccc2)CCCCC1,3.42% (inactive),–
NC(=O)OCCCc1ccccc1,-5.39% (inactive),–
C[N+](C)(C)CCCCCCCCCC[N+](C)(C)C,-0.962% (inactive),–
Cc1nc2ccccc2c(=O)n1-c1ccccc1Cl,1.05% (inactive),–
